The values that follow come from the supplement of paper PMC6658780.

In test [1] the test system is Klebsiella pneumoniae KPC-119. Briefly: percent growth inhibition of drug alone vs DMSO control; higher = more growth inhibition. The conditions noted are these: antibiotic (0.125x MIC): none (0.1% DMSO).
In test [2] the test system is Klebsiella pneumoniae KPC-119. Nature of the test: percent growth inhibition of drug + antibiotic vs DMSO control; higher = more growth inhibition.
The test system of test [3] is Klebsiella pneumoniae NCTC-13439. Briefly: percent growth inhibition of drug alone vs DMSO control; higher = more growth inhibition. Particulars: antibiotic (0.125x MIC): none (0.1% DMSO).
For test [4] the test system is unchanged. Briefly: percent growth inhibition of drug + antibiotic vs DMSO control; higher = more growth inhibition.
Setting [5] is: antibiotic (0.125x MIC): colistin, 20 µM.
Where [6] appears, read: antibiotic (0.125x MIC): colistin, 7 µM.
Where [7] appears, read: antibiotic (0.125x MIC): gentamicin, 7 µM.
The mark [8] stands for this setting: antibiotic (0.125x MIC): ciprofloxacin, 7 µM.
The mark [9] stands for this setting: antibiotic (0.125x MIC): ciprofloxacin, 20 µM.
Setting [10] is: antibiotic (0.125x MIC): tigecycline, 7 µM.
Setting [11] is: antibiotic (0.125x MIC): tigecycline, 20 µM.

Where a name gives a salt, the structure may show the parent alone. ± gives the standard deviation of the averaged measurements.

As to `COc1nc(C)nc(Cl)c1NC1=NCCN1` [Moxonidine], the “percent growth inhibition of drug alone” value in test [1] (7 µM) is -0.572 ± 3.2%; in test [1] (20 µM), -0.25 ± 3.1%. Further, in test [2] (setting [5]), the percent growth inhibition is -7.57 ± 6.4%.

Consider `CN(C)CCCN1c2ccccc2Sc2ccc(Cl)cc21` [Chlorpromazine hydrochloride], for which the entries for the “percent growth inhibition of drug alone” value in test [1] (7 µM) and in test [1] (20 µM) were -3.83 ± 2.6% and -3.58 ± 1.3%, respectively. The values for the percent growth inhibition in test [2] (setting [6]) and in test [2] (setting [5]) were 41.9 ± 12% and 2.49 ± 2.4%, respectively.

Turning to `CO/N=C(\C(=O)N[C@@H]1C(=O)N2C(C(=O)O)=C(COC(C)=O)CS[C@H]12)c1csc(N)n1` [Cefotaxime sodium salt], the results for the “percent growth inhibition of drug alone” value in test [1] (7 µM) and in test [1] (20 µM) were 4.98 ± 2% and 37.8 ± 0.86%, respectively. The percent growth inhibition in test [2] (setting [7]) stood at 29.3 ± 2.3%.

Regarding `C[C@H]1c2cccc(O)c2C(=O)C2=C(O)[C@]3(O)C(=O)C(C(N)=O)=C(O)[C@@H](N(C)C)[C@@H]3[C@@H](O)[C@@H]21` [Doxycycline hydrochloride], the “percent growth inhibition of drug alone” value in test [1] (7 µM) came out at 15.8 ± 3%; in test [1] (20 µM) it was 35.7 ± 5.2%. In addition, the percent growth inhibition in test [2] (setting [6]) was found to be 42.8 ± 2.2%; in test [2] (setting [5]), 91.4 ± 2.1%.

In the case of `CCN1CCCC1CNC(=O)c1cc(S(N)(=O)=O)ccc1OC` (centres undefined) [Sulpiride], the “percent growth inhibition of drug alone” value was -2.88 ± 3.1% in test [1] (7 µM) and -3.73 ± 0.65% in test [1] (20 µM). For the same compound, in test [2] (setting [5]), the percent growth inhibition was -7.13 ± 1.4%.

Take `COc1cnc(NS(=O)(=O)c2ccc(N)cc2)nc1` [Sulfameter]: the “percent growth inhibition of drug alone” value was -1.55 ± 2.6% in test [1] (7 µM) and -0.515 ± 1.5% in test [1] (20 µM). Further, the percent growth inhibition in test [2] (setting [5]) is -5.03 ± 15%.

For the compound `Clc1ccc(CCC(Cn2ccnc2)Sc2c(Cl)cccc2Cl)cc1` (centres undefined) [Butoconazole nitrate], the “percent growth inhibition of drug alone” value was -1.2 ± 2.2% in test [1] (7 µM) and 2.34 ± 3.2% in test [1] (20 µM). Also, the percent growth inhibition in test [2] (setting [5]) is 6.76 ± 0.1%.

For the compound `CO[C@@]1(NC(=O)Cc2cccs2)C(=O)N2C(C(=O)O)=C(COC(N)=O)CS[C@@H]21` [Cefoxitin sodium salt], the “percent growth inhibition of drug alone” value in test [1] (7 µM) is 5.37 ± 2%; in test [1] (20 µM), 7.08 ± 6.2%. Besides, the percent growth inhibition in test [2] (setting [7]) came to 8.4 ± 13%.

Regarding `COc1cccc2c1C(=O)c1c(O)c3c(c(O)c1C2=O)C[C@@](O)(C(C)=O)C[C@@H]3O[C@H]1C[C@H](N)[C@H](O)[C@H](C)O1` [Daunorubicin hydrochloride], the “percent growth inhibition of drug alone” value in test [1] (7 µM) is 5 ± 0.63%; in test [1] (20 µM), 5.26 ± 2.2%. Further, the percent growth inhibition was -2.48 ± 6.2% in test [2] (setting [6]) and 97.24 ± 0.46% in test [2] (setting [5]).

With `CCCCCCCCCCCCCCCC[N+](C)(C)CCN(Cc1ccc(OC)cc1)c1ncccn1` [Thonzonium bromide], the figures for the “percent growth inhibition of drug alone” value in test [1] (7 µM) and in test [1] (20 µM) were -1.94 ± 3.1% and 2.72 ± 1.4%, respectively. The percent growth inhibition in test [2] (setting [5]) was determined as 98.2 ± 3.1%.

On to `CC(=O)OCC(=O)[C@@]1(O)CC[C@H]2[C@@H]3CCC4=CC(=O)CC[C@]4(C)[C@@]3(F)[C@@H](O)C[C@@]21C` [Fludrocortisone acetate], for which the “percent growth inhibition of drug alone” value in test [1] (7 µM) came to 1.64 ± 0.4%; in test [1] (20 µM) it was 3.28 ± 1.7%. The percent growth inhibition in test [2] (setting [6]) is 58.4 ± 10%; in test [2] (setting [5]), -6.61 ± 5%.

For `CC1COc2c(N3CCN(C)CC3)c(F)cc3c(=O)c(C(=O)O)cn1c23` (centres undefined) [Ofloxacin], the “percent growth inhibition of drug alone” value in test [1] (7 µM) was determined as 47.1 ± 5%; in test [1] (20 µM), 97.47 ± 0.25%. Also, the percent growth inhibition in test [2] (setting [6]) was found to be 98.02 ± 0.8%; in test [2] (setting [5]), 97.8 ± 1.4%; in test [2] (setting [7]) it was 99.97 ± 0.11%; in test [2] (antibiotic (0.125x MIC): gentamicin, 20 µM), 99.953 ± 0.055%; in test [2] (antibiotic (0.125x MIC): meropenem, 7 µM) it was 96.7 ± 3.1%; in test [2] (antibiotic (0.125x MIC): meropenem, 20 µM), 99.92 ± 0.12%.

For `Oc1c(I)cc(Cl)c2cccnc12` [Clioquinol], the “percent growth inhibition of drug alone” value was 12.1 ± 5% in test [1] (7 µM) and 44.53 ± 0.32% in test [1] (20 µM). Moreover, the values for the percent growth inhibition in test [2] (setting [6]) and in test [2] (setting [5]) were 47.2 ± 5.2% and 98.97 ± 0.28%, respectively.

Take `NC1CCN(c2c(F)cc3c(=O)c(C(=O)O)cn(C4CC4)c3c2Cl)C1` (centres undefined) [Clinafloxacin]: in test [3] (7 µM), the “percent growth inhibition of drug alone” value stood at 13.5 ± 8.8%. Also, the percent growth inhibition in test [4] (setting [8]) was determined as 13.8 ± 8.5%; in test [4] (setting [9]), 93.36 ± 0.75%; in test [4] (setting [10]), 14.4 ± 11%; in test [4] (setting [11]) it was 96.8 ± 4.4%.

`CC(C)(C)CC(C)(C)c1ccc(OCCOCC[N+](C)(C)Cc2ccccc2)cc1` [Benzethonium chloride]: the “percent growth inhibition of drug alone” value in test [1] (7 µM) worked out at 2.21 ± 0.87%; in test [1] (20 µM), 2.03 ± 2.5%. Besides, the percent growth inhibition turned out to be 4.69 ± 10% in test [2] (setting [6]) and 97.15 ± 0.41% in test [2] (setting [5]).

As for `CO/N=C(\C(=O)N[C@@H]1C(=O)N2C(C(=O)O)=C(C[N+]3(C)CCCC3)CS[C@H]12)c1csc(N)n1` [Cefepime hydrochloride], in test [1] (7 µM), the “percent growth inhibition of drug alone” value worked out at 3.95 ± 2.2%. Moreover, in test [2] (setting [7]), the percent growth inhibition stood at 37.1 ± 3.7%.

`Cc1nc2n(c(=O)c1CCN1CCC(c3noc4cc(F)ccc34)CC1)CCCC2` [Risperidone]: the entries for the “percent growth inhibition of drug alone” value in test [3] (7 µM) and in test [3] (20 µM) were -5.2 ± 14% and -6.94 ± 7.8%, respectively. For the same compound, the percent growth inhibition in test [4] (setting [8]) is 15.5 ± 4.5%; in test [4] (setting [9]) it was -11.1 ± 3%.

Take `Cc1c(F)c(N2CCNC(C)C2)cc2c1c(=O)c(C(=O)O)cn2C1CC1` (centres undefined) [Grepafloxacin]: the entries for the “percent growth inhibition of drug alone” value in test [3] (7 µM) and in test [3] (20 µM) were 13 ± 6.5% and 23.5 ± 9.9%, respectively. Further, the values for the percent growth inhibition in test [4] (setting [8]), in test [4] (setting [9]) and in test [4] (setting [10]) were 18.9 ± 3.6%, 51.2 ± 18% and 7.09 ± 6.5%, respectively.

Turning to `CN(C(=O)CN(CCO)CC(=O)N(C)C(C)(C)Cc1ccccc1)C(C)(C)Cc1ccccc1` [Oxethazaine], the “percent growth inhibition of drug alone” value in test [1] (7 µM) was -4 ± 0.52%; in test [1] (20 µM), -5.74 ± 4.4%. For the same compound, the percent growth inhibition in test [2] (setting [6]) was 4.52 ± 0.46%; in test [2] (setting [5]), 95.6 ± 1.6%.

Regarding `COc1c(N2C[C@@H]3CCCN[C@@H]3C2)c(F)cc2c(=O)c(C(=O)O)cn(C3CC3)c12` [Moxifloxacin], the “percent growth inhibition of drug alone” value in test [3] (7 µM) is 12.5 ± 0.24%. In addition, the percent growth inhibition in test [4] (setting [8]) was found to be 25.8 ± 7.3%; in test [4] (setting [9]), 99.24 ± 0.54%; in test [4] (setting [10]), 14.4 ± 14%; in test [4] (setting [11]) it was 99.69 ± 0.6%.

Consider `C[C@H](N)[C@H](O)c1cccc(O)c1` [Metaraminol bitartrate], for which the “percent growth inhibition of drug alone” value in test [3] (7 µM) was -7.73 ± 11%; in test [3] (20 µM) it was -0.507 ± 15%. Moreover, the percent growth inhibition in test [4] (setting [10]) is 8.48 ± 9.5%; in test [4] (setting [11]), -12.7 ± 7%.

On to `CCN1CCN(c2cc3c(cc2F)c(=O)c(C(=O)O)cn3C2CC2)CC1` [Enrofloxacin], for which, in test [3] (7 µM), the “percent growth inhibition of drug alone” value was 3.46 ± 4.9%. The percent growth inhibition in test [4] (setting [8]) was found to be 7.59 ± 7.8%; in test [4] (setting [9]), 73.1 ± 13%; in test [4] (setting [10]), 7.12 ± 1.8%; in test [4] (setting [11]), 69.6 ± 9.7%.

For `COc1ccc(OC)c(C(O)CNC(=O)CN)c1` (centres undefined) [Midodrine hydrochloride], the “percent growth inhibition of drug alone” value was -12.1 ± 4.3% in test [3] (7 µM) and -4.02 ± 9.3% in test [3] (20 µM). For the same compound, in test [4] (setting [11]), the percent growth inhibition was -2.55 ± 3.2%.

On to `CCn1cc(C(=O)O)c(=O)c2cc(F)c(N3CCNCC3)nc21` [Enoxacin], for which the “percent growth inhibition of drug alone” value in test [1] (7 µM) worked out at 1.76 ± 1.6%; in test [1] (20 µM), 25.2 ± 4%. Further, the percent growth inhibition in test [2] (setting [6]) is 13.6 ± 6.1%; in test [2] (setting [5]), 97.72 ± 0.24%; in test [2] (setting [7]), -1.06 ± 6.9%.

As for `NC1CCN(c2nc3c(cc2F)c(=O)c(C(=O)O)cn3-c2ccc(F)cc2F)C1` (centres undefined) [Tosufloxacin hydrochloride], the entries for the “percent growth inhibition of drug alone” value in test [3] (7 µM) and in test [3] (20 µM) were 56.5 ± 19% and 99.38 ± 0.74%, respectively. Moreover, the percent growth inhibition in test [4] (setting [8]) came out at 88.1 ± 8.8%; in test [4] (setting [9]), 99.03 ± 0.4%.
